According to PubChem BioAssay AID1159580 (chemical genetic matrix, 2015):
The whole screen tested about 5,500 compounds, of which about 2,000 (36%) were called active. Not shown: some 18% with an inconclusive outcome. Cut-off read from the data, not from the text of the source: active = normalized growth mostly below about 0.91 (no sharp cut-off); inconclusive = no clear call, values can overlap the other calls; inactive = mostly above about 0.92. The list shows a part of the results.

Assay: chemical genetic growth profiling, strain panel (AID 1159580);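 note: tested at 20 µM; growth read once vehicle control cultures reached saturation at 30 °C; 1 = growth at the plate median or of vehicle wells; lower values mean less growth of the strain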
Details: S. cerevisiae deletion strains, growth OD

Measured: normalized growth

C[N+]1(C)C2CC(OC(=O)[C@H](CO)c3ccccc3)CC1C1OC12 (stereo partly specified)
inactive: locus YAL040C, strain CLN3, active compounds read low 0.999 | locus YCL061C, strain MRC1 (second series), active compounds read low 1 | locus YDR363W, strain ESC2, active compounds read low 0.998 | locus YER002W, strain NOP16, active compounds read low 0.981 | locus YMR263W, strain SAP30, active compounds read low 0.998 | locus YMR307W, strain GAS1, active compounds read low 0.946 | locus YNL153C, strain GIM3, active compounds read low 0.99 | locus YNL175C, strain NOP13, active compounds read low 0.996 | locus YNL197C, strain WHI3, active compounds read low 0.988 | locus YNL224C, strain SQS1, active compounds read low 0.994 | locus YOR083W, strain WHI5 (second series), active compounds read low 0.991
